Screening results deposited in PubChem by Buhrlage Lab, Dana-Farber Cancer Institute and Novartis Institutes for BioMedical Research (Cambridge, Mass).
UCHL1 block – human UCHL1 deubiquitinase inhibition; P09936; inhibition, % at 20 µM; actives 0.2% (n = 47,000); purified UCHL1, Ub-rhodamine cleavage fluorescence
USP8 block – blocks human USP8 ubiquitin-rhodamine cleavage | purified USP8, Ub-rhodamine cleavage fluorescence, 30 min | inhibition, % at 20 µM | P40818 | AID 1645853 | actives 4.2% (n = 47,000)
USP10 inh – blocks human USP10 ubiquitin-rhodamine cleavage; Q14694; purified USP10, Ub-rhodamine fluorescence, 60 min; inhibition, % at 20 µM; actives 1.1% (n = 47,000)
USP7 block – inhibitors of human USP7 deubiquitinase; Q93009; purified USP7, Ub-rhodamine cleavage fluorescence; inhibition, % at 20 µM; actives 0.3% (n = 47,000); AID 1645854
Target sequence (Q93009 whole entry, looked up): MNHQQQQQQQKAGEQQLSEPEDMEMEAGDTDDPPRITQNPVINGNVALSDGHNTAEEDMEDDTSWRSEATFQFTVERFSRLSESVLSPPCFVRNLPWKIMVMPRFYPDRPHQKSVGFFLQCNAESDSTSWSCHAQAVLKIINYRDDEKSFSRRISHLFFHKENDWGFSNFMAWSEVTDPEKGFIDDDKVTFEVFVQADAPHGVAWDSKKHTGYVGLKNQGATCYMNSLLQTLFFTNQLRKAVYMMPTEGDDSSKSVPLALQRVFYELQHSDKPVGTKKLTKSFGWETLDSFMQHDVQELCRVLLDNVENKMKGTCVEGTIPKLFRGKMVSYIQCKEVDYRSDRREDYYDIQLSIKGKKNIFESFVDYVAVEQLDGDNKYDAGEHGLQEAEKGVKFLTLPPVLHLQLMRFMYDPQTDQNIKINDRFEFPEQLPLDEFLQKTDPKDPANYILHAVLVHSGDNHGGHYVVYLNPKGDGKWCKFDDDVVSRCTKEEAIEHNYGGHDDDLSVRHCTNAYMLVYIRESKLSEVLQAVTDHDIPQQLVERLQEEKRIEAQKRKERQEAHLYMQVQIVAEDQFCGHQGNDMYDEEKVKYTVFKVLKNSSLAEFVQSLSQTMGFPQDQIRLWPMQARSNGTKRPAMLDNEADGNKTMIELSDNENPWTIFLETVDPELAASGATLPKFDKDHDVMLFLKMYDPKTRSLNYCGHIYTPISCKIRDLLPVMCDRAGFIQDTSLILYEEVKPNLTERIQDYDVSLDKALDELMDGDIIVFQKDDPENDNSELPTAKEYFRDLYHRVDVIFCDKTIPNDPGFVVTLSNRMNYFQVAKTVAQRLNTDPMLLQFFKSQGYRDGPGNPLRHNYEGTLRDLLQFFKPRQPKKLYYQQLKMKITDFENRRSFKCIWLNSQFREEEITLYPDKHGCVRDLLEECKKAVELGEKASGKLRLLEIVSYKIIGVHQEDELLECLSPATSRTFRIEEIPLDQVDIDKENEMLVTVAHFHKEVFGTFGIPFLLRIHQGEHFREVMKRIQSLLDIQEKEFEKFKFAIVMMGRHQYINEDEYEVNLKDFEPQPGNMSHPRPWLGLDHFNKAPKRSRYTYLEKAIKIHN
Large screens that a line does not name were inactive. Compounds with a hit are over-represented: about 5% of the library has one in this group of screens. No stated cut-off is given here; in the data, active means inhibition above about 30%; inactive means the rest.

Cc1c(C)n(Cc2ccncc2)c2ncnc(NCc3ccccn3)c12	none
O=C(O)c1c(CNC2CCCCC2)c2ccccc2n1Cc1cccc(F)c1	none
COc1ccccc1CNC(=O)Cn1cnc2c(-c3ccccc3)csc2c1=O	USP8 block 70, USP10 inh 40
Cc1ccc(CNC(=O)CCc2nnc3c(=O)n(-c4ccc(C)c(C)c4)ccn23)cc1	USP8 block 41
Cc1ccc(C(=O)Nc2ncnc3oc(-c4ccccc4)c(-c4ccccc4)c23)cc1	USP8 block 61
Cc1ccc(-n2ccn3c(CCC(=O)NCc4ccco4)nnc3c2=O)cc1C	none
Cc1cccc(C(=O)Nc2cc3c4c(c2)CC(=O)N4CCC3)c1	USP8 block 39
Cc1ccc2cc(-c3noc(CCC(=O)NC4CCCC4)n3)c(=O)[nH]c2c1	USP8 block 75, USP10 inh 47, USP7 block 41
Cc1nc2cc(-c3noc(-c4ccncc4)n3)ccc2n(C2CCCC2)c1=O	none
O=C(Nc1nc(-c2ccccc2)ns1)c1ccc2ncsc2c1	USP10 inh 36
Cc1ccc(C(=O)Nc2ccc(S(=O)(=O)N3CCCC3)cc2)cc1Br	none
Cc1ccc(CNC(=O)CCCc2nnc3c(=O)n(-c4cccc(F)c4)ccn23)cc1	USP8 block 36
O=c1[nH]c(C2CCN(S(=O)(=O)c3ccc(S(=O)(=O)N4CCOCC4)cc3)CC2)nc2c1nnn2Cc1cccc(Cl)c1	USP8 block 34.9
COc1cccc(CNC(=O)CCc2nnc3c(=O)n(-c4cccc(F)c4)ccn23)c1	none
Cc1cc(C)n(-c2nnc(NCc3ccncc3)nn2)n1	none
Cc1ccc(-c2ccc(N3CCOCC3)nn2)cc1S(=O)(=O)N1CCOCC1	none
CN(c1cccc(Cl)c1)S(=O)(=O)c1cccc(C(=O)Nc2nc3ccccc3s2)c1	none
O=C1Cc2ccccc2C(=O)N1Cc1cccc(Cl)c1	USP8 block 88
Cc1ccc2c(NCc3ccc4c(c3)OCO4)c(-c3nc(C)no3)cnc2n1	USP8 block 60.7
O=C(CCc1nc2sc3c(c2c(=O)[nH]1)CCCCC3)NCc1ccc2c(c1)OCO2	none
O=C1NCCCC1Cc1ccc(-c2cccc(C(=O)N3CCc4ccccc4C3)c2)cc1 (stereo unspecified)	USP8 block 61
COc1ccc(-c2noc(-c3nnn(-c4ccccc4Cl)c3C)n2)cc1	none
COc1ccc(C2c3c(-c4ccccc4O)n[nH]c3C(=O)N2Cc2ccncc2)cc1OC (stereo unspecified)	none
O=C(Nc1ccc(F)cc1)Nc1ccccc1OCc1cc(=O)n2ccccc2n1	USP8 block 43
O=C(c1ccco1)N1CCC2(CC1)CC1(CO2)Nc2ccccc2-n2cccc21 (stereo unspecified)	USP8 block 67.5
CC1CCc2c(sc(N)c2C(=O)NC2CCCC2)C1 (stereo unspecified)	USP8 block 37
CCC(C)NC(=O)[C@H](Cc1ccccc1)NC(=O)[C@@H]1Cc2c([nH]c3ccccc23)C2c3ccccc3C(=O)N21 (stereo partly specified)	none
CC1CCN(C(=O)CCc2ccnc(N3CCOCC3)c2)CC1	none
O=C(COc1ccc(N2CC(C(=O)NCc3ccccc3)CC2=O)cc1)Nc1ccc(F)cc1 (stereo unspecified)	USP8 block 64.0
COc1ccccc1-c1nc(-c2cn(-c3cccc(Cl)c3)nn2)no1	USP8 block 96, USP10 inh 71, USP7 block 51
COc1cccc(NC(=O)C(C)OC(=O)c2ccc(NS(=O)(=O)c3ccc(F)c(F)c3)cc2)c1 (stereo unspecified)	none
CN1CCN(CCCn2cnc3c([nH]c4ccccc43)c2=O)CC1	none
CC(=O)c1c(C)oc2c1cc(OC(=O)c1ccccc1)c1ccccc12	none
N#Cc1ccccc1NC(=O)c1ccc(Cl)c(S(=O)(=O)N2CCCCCC2)c1	none
COc1ccc(C(NC(=O)c2nc3n(n2)-c2ccccc2S(=O)(=O)N3)C(C)C)cc1 (stereo unspecified)	USP10 inh 30
O=C(O)c1nccnc1C(=O)N1CCc2ccccc2C1	USP8 block 91
Cc1ccc(-n2ccn3c(CCC(=O)NCc4ccc(F)cc4)nnc3c2=O)cc1C	USP8 block 67
Cc1nc(SCC(=O)Nc2cccc(Cl)c2)c2sc3nc4c(cc3c2n1)COC(C)(C)C4	none (no result: USP7 block)
CCOC(=O)c1noc2nc(C)nc(NCC3CCN(Cc4ccc(C)cc4)CC3)c12	none
Cc1ccc(C(=O)N(Cc2nc3nc(C)cc(=O)n3[nH]2)c2ccc(C)cc2)cc1	none
Cc1ccc(C)c(Nc2nc3c(S(=O)(=O)c4ccccc4)nnn3c3ccccc23)c1	USP8 block 39
O=C(COc1ccccc1-c1nnc(-c2ccccc2)o1)Nc1ccc(F)cc1F	USP8 block 32
CN1CC(=O)N(C2CCCNC2)Cc2c(NC3CCCCCC3)ncnc21 (stereo unspecified)	none
CCCCCn1c(SCC(=O)CC(=O)OCC)nc2cc(C(=O)NCc3ccco3)ccc2c1=O	USP8 block 63
CC(C)(C)OC(=O)N1Cc2ccccc2C[C@H]1C(=O)N1CCC(C(=O)N[C@H](CC(N)=O)C(=O)O)(c2ccccc2)CC1	USP8 block 50
COc1ccc(CNC(=O)c2ccc3c(=O)nc4c(-c5cccc(C)c5)n[nH]n4c3c2)cc1	USP8 block 61.0, USP10 inh 41.1
COc1ccc(-c2ccc(-c3nnn(CCN4CCCCC4)n3)cc2)cc1	USP8 block 47
Nc1nccnc1CC1CCCN(C(=O)c2ccc3ncccc3c2)C1 (stereo unspecified)	none
CCc1ccc(NC(=O)Cc2nnc3cc(-c4nc(C)no4)ccn23)cc1	USP8 block 84, USP10 inh 56, USP7 block 44
O=C1CN(C(=O)CC2CCCCC2)C(c2ccccc2)c2cc(Cl)ccc2N1 (stereo unspecified)	USP8 block 34
Cc1ccc(NC(=O)Nc2ccccc2OCc2cc(=O)n3cc(C)ccc3n2)cc1	USP8 block 32
CCCc1nc2ccccc2n1CC(=O)N1CCc2ccccc21	none
Cc1ccc(Cn2c(SCc3ccccc3C#N)nc3ccccc3c2=O)cc1	none
COc1ccc(C(c2c[nH]c3ccccc23)c2c[nH]c3ccccc23)cc1O	USP8 block 38
COc1ccc(-c2nn(-c3ccccc3)cc2C(=O)Nc2ccc(N3CCOCC3)cc2)cc1	USP8 block 60.6
Cc1ccc(-c2c3c4n(c(-c5ccc(Cl)c(Cl)c5)cn4c2C(=O)NC2CCCCC2)CCCC3)cc1	USP8 block 44
CC(C)CCn1c(N)c(-c2nc3ccccc3[nH]2)c2nc3ccccc3nc21	none
COc1ccc(CNC(=O)c2ccccc2NC(=O)c2ccc(F)cc2)cc1	none
Cc1cc(C)n(CC(=O)NCc2cccc(F)c2)c1-c1nc(C2CC2)no1	none
CCCn1cc(C(=O)N2CCC3(CC2)CC2(CO3)Nc3ccccc3-n3cccc32)c(C)n1 (stereo unspecified)	USP8 block 93.9
CCOc1ccc2c(c1)c(=O)c(C(=O)c1ccc(C)cc1)cn2CC(=O)Nc1ccc(OC)c(OC)c1	USP8 block 87, USP10 inh 48
COc1ccc(NC(=O)c2cccc3[nH]cc(CN4CCSCC4)c23)cc1	USP8 block 61
Cc1ccc(CN(CCCn2ccnc2)CC2=COCCO2)s1	none
Cc1ccc(CNC(=O)CCn2cnc3c(-c4ccccc4)noc3c2=O)cc1	none
COc1ccc(Cl)cc1NC(=O)c1nc(-c2cn(-c3ccccc3)nn2)no1	USP8 block 99, USP10 inh 32
O=C(Nc1ccccc1)C1Cn2ccnc2C2(CCN(C(=O)c3ccn[nH]3)CC2)O1 (stereo unspecified)	none
Cc1cc(C)c(C(=O)N2CCCC(C(=O)NCc3cccc(F)c3)C2)[nH]1 (stereo unspecified)	none
O=C(CC1CCCC1)Nc1ccc(N2CCN(C3CCCC3)C2=O)nc1	none
